{
  "source": "the supplement of paper PMC11732987",
  "about": "“Enantioselective OTUD7B fragment discovery through chemoproteomics screening and high-throughput optimisation” (Communications Chemistry, 2025)",
  "assay_in_all_cases": "log2 ratio of Biotin-Ahx-Ub-VS probe labelling (fragment/DMSO); higher = less target engagement (more negative = stronger competition), active = hit call of the paper (q ≤ 0.05, log2 ratio ≤ -1)",
  "settings_in_all_cases": "compound concentration: 200 uM; treatment time: 3 h",
  "key": {"USP19": {"target": "T1, USP19 (UniProt O94966)", "T1 sequence (whole entry)": "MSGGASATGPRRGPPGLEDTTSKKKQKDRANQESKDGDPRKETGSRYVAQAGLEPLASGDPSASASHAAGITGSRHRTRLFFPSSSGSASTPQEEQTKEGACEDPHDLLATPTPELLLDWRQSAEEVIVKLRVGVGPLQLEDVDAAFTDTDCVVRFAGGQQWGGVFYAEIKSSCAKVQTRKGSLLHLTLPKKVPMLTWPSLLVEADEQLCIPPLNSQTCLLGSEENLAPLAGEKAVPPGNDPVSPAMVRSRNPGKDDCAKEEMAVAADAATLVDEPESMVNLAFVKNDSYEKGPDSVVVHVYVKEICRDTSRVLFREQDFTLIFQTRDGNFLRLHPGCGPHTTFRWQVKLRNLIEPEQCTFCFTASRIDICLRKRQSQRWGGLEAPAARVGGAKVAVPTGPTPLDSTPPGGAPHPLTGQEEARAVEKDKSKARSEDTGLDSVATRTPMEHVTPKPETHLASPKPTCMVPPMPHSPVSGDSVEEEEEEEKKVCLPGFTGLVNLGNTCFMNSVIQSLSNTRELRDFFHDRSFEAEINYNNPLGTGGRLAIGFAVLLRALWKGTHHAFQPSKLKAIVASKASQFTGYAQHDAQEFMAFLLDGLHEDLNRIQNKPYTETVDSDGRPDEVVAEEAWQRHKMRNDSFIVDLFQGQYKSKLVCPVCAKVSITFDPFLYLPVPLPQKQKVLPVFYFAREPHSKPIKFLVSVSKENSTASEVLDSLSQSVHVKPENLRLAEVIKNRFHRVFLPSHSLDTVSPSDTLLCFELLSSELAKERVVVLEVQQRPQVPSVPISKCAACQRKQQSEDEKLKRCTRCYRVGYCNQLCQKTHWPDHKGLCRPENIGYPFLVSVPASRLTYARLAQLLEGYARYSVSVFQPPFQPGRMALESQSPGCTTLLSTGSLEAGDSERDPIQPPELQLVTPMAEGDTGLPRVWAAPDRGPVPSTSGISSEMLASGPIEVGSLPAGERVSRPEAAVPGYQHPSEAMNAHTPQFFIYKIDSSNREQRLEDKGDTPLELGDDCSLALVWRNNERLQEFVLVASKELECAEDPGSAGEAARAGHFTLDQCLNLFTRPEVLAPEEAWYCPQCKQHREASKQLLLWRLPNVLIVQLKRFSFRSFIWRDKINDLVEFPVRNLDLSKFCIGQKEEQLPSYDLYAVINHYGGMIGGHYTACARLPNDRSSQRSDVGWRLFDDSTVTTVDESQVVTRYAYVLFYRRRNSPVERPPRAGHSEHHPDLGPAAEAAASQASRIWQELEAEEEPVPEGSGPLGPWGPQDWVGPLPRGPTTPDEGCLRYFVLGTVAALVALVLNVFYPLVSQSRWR", "outline": "(§1)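 Labelled DUBs from HEK293T lysate were NeutrAvidin-enriched, digested with LysC and trypsin, and run by diaPASEF LC-MS/MS. Before that, each 495 µg sample in Tris/CHAPS/IGEPAL buffer with protease inhibitors was treated in triplicate with fragment at 200 µM or vehicle for 3 h, then with Biotin-Ahx-Ub-VS at 0.5 µM final for 1 h. Values are average log2 ratios of fragment over vehicle by unpaired t-test, based on global-median-normalised Spectronaut label-free quantities from proteins with ≥2 unique peptides.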"}, "USP22": {"target": "T2, USP22 (UniProt Q9UPT9)", "T2 sequence (whole entry)": "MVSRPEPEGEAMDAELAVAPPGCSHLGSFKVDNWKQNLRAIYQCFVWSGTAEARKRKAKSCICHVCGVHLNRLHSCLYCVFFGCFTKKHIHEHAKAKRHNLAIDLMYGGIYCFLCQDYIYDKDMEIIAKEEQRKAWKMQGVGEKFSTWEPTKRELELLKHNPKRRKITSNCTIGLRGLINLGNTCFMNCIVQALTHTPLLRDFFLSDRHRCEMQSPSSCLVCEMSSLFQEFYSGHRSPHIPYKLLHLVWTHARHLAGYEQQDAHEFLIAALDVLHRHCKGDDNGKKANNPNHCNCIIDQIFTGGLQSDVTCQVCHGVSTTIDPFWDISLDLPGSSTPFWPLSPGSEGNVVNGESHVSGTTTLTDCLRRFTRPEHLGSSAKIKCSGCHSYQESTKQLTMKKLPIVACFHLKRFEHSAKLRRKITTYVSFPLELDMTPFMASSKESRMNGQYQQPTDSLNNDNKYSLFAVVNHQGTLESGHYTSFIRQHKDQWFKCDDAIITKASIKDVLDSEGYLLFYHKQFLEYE", "outline": "as §1"}, "USP24": {"target": "USP24 (UniProt Q9UPU5)", "sequence (Q9UPU5 whole entry)": "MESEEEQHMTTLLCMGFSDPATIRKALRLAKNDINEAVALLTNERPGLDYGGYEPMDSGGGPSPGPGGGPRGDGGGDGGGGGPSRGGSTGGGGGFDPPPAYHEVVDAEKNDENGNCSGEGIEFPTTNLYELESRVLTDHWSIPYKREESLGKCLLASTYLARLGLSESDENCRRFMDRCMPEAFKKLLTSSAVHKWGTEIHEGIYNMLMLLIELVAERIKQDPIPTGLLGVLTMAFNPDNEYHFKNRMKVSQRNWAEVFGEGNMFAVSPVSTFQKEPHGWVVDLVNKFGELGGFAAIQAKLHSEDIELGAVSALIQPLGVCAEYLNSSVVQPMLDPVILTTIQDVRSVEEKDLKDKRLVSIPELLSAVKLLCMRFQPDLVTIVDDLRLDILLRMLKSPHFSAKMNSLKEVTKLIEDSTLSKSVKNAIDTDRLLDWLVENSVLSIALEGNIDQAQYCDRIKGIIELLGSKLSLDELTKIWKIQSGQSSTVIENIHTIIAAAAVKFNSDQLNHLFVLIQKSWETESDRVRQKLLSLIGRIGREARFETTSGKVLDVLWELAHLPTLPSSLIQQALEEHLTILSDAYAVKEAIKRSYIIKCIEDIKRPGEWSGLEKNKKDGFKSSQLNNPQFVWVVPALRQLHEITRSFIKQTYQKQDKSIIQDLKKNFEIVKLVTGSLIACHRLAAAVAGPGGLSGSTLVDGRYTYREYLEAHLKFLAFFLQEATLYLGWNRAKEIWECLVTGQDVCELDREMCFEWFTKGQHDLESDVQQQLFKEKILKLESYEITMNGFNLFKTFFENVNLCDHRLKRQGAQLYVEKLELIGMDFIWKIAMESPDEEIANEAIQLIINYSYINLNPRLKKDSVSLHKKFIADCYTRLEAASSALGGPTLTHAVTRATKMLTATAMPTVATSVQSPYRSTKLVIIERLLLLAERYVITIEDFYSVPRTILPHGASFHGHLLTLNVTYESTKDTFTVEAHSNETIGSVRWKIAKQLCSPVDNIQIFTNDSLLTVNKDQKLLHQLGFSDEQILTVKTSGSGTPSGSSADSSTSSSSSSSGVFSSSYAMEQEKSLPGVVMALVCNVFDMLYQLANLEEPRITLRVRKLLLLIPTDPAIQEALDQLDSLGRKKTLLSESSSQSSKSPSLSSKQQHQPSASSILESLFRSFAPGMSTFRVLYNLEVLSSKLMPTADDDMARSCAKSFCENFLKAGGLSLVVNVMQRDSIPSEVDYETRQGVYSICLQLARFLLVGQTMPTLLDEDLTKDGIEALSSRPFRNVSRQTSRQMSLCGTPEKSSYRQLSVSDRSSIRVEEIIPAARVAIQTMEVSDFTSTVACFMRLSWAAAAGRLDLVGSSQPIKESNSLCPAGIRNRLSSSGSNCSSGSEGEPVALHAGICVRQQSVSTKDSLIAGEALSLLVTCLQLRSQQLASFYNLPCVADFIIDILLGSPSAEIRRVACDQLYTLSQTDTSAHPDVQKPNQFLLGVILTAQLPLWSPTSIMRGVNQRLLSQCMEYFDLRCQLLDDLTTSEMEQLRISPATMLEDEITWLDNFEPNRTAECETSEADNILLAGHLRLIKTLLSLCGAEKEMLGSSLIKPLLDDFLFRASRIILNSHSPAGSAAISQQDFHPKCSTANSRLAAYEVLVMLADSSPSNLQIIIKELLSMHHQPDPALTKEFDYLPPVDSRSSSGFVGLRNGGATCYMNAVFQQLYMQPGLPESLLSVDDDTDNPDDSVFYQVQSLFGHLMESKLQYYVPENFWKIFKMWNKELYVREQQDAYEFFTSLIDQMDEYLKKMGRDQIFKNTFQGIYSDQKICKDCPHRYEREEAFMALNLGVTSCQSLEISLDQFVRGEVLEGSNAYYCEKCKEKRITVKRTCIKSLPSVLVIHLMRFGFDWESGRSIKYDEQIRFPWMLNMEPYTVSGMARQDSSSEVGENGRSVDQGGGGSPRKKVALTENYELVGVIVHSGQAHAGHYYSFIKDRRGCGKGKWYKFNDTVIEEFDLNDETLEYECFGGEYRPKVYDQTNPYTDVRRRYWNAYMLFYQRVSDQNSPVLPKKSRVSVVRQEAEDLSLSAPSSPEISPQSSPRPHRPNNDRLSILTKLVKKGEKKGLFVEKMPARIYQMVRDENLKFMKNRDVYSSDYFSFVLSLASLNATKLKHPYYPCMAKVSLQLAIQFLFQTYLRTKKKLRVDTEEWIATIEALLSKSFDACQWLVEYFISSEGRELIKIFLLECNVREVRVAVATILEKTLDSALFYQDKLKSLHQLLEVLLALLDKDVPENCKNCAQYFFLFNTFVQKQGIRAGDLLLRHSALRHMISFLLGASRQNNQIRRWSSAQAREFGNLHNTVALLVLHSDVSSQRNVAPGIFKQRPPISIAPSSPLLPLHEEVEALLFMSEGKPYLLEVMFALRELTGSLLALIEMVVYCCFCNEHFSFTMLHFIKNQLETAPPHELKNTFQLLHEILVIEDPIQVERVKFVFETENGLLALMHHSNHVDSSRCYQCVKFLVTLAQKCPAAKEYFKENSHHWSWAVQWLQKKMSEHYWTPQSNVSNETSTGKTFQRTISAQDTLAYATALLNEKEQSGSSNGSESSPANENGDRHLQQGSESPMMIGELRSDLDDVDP", "outline": "as §1"}, "USP25": {"target": "T3, USP25 (UniProt Q9UHP3)", "T3 sequence (whole entry)": "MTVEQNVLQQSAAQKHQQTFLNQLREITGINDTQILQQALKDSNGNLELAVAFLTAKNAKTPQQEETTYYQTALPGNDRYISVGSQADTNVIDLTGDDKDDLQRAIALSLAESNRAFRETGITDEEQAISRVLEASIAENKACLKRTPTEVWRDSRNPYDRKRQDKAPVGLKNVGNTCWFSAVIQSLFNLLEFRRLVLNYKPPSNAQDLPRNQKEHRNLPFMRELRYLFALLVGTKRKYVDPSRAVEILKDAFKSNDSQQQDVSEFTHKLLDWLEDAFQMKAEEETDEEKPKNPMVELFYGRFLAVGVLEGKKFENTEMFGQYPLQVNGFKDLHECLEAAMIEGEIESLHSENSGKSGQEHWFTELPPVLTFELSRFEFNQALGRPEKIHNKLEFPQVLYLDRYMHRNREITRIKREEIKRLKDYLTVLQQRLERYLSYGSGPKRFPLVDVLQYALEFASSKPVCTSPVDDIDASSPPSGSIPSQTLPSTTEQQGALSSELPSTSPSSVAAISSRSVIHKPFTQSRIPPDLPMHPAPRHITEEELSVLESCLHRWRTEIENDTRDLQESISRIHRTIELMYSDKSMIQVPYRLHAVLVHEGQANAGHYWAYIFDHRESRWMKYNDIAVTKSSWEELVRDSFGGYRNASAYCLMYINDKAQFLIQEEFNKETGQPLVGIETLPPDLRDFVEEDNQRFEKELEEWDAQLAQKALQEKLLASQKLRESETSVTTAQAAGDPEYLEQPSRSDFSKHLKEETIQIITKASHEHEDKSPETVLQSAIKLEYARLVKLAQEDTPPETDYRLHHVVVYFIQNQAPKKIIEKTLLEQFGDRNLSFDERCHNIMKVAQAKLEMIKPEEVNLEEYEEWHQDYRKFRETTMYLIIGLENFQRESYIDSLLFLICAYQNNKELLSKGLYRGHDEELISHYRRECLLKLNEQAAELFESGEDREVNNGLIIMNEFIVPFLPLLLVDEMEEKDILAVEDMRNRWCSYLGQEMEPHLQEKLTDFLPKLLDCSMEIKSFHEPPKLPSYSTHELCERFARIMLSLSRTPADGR", "outline": "as §1"}, "USP28": {"target": "T4, USP28 (UniProt Q96RU2)", "T4 sequence (whole entry)": "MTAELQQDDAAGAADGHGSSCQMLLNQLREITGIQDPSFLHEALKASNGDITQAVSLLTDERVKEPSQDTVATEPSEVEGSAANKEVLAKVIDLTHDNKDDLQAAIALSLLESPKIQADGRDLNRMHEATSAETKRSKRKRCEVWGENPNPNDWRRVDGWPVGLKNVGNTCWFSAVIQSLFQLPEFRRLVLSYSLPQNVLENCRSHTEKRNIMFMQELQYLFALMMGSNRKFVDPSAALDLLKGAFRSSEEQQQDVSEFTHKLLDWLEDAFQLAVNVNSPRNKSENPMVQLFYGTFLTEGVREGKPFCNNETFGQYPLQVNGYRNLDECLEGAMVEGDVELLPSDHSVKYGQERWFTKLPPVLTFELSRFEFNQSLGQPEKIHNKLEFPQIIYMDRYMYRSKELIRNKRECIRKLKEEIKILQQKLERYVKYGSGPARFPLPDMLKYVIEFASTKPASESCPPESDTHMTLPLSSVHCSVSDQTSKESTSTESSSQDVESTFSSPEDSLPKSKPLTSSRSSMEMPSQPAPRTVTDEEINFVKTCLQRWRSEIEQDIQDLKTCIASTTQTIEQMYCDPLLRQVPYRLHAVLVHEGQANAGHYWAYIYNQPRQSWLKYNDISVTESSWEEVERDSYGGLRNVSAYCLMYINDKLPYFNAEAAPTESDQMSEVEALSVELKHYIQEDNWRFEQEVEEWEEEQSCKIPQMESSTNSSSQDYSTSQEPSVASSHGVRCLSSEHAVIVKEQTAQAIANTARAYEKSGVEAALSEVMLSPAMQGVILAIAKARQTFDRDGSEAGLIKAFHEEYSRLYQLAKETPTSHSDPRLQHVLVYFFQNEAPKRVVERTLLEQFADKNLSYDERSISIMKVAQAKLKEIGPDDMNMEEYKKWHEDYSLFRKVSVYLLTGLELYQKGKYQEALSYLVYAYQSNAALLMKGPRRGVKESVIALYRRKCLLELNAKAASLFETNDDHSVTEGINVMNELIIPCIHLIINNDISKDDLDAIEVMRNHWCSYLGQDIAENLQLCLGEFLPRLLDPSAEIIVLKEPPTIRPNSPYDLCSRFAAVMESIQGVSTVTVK", "outline": "as §1"}},
  "note": "Values without a mark were called inactive.",
  "data": [
    {"smiles": "O=C(CCl)Nc1ccc(Cl)c(F)c1", "values": [
      {"measurement": "log2 ratio of Biotin-Ahx-Ub-VS probe labelling", "setting": "USP19", "value": -0.486},
      {"measurement": "log2 ratio of Biotin-Ahx-Ub-VS probe labelling", "setting": "USP22", "value": -0.253},
      {"measurement": "log2 ratio of Biotin-Ahx-Ub-VS probe labelling", "setting": "USP24", "value": "-1.66 (active)"},
      {"measurement": "log2 ratio of Biotin-Ahx-Ub-VS probe labelling", "setting": "USP25", "value": "-1.62 (active)"},
      {"measurement": "log2 ratio of Biotin-Ahx-Ub-VS probe labelling", "setting": "USP28", "value": "-1.53 (active)"}
    ]}
  ]
}
